About 83,000 compounds went through this panel and 20% of them were active in at least one assay; those are over-represented in the sample as a whole.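 Method: cells in 96-well plates; compound added at one concentration; 48 h incubation; percent growth measured; values under 10 scored active.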 The source made the active and inactive calls.
Columns and labels:
Test in all cases: NCI-60 one-dose screen, 48 h (100 = growth as untreated, 0 = no growth, -100 = all killed)
Details in all cases: 10 µM unless noted
[1] = test system: NCI-H23 lung
[2] = test system: NCI-H322M lung
[3] = test system: HOP-62 NSCLC
[4] = test system: NCI-H460 lung
[5] = test system: HOP-92 NSCLC
[6] = test system: NCI-H522 lung
[7] = test system: A549/ATCC NSCLC
[8] = test system: 786-0 renal
[9] = test system: COLO 205 colon
[10] = test system: DU-145 prostate
[11] = test system: K-562 leukemia
[12] = test system: MALME-3M melanoma
[13] = test system: MDA-MB-231 breast
[14] = test system: RXF 393 renal
[15] = test system: SF-268 CNS
[16] = test system: SF-295 CNS
[17] = test system: SF-539 CNS
[18] = test system: UACC-257 melanoma
[19] = test system: M14 melanoma

Measured: growth

N[C@H]1CN(C(=O)c2cc3cc(Br)c(F)c(F)c3[nH]2)C[C@@H]1O
active: [18] -76.6%
inactive: [1] 96.3% | [2] 89.5% | [3] 99.9% | [4] 107% | [5] 79.2% | [6] 95.1% | [7] 101% | [8] 86.2% | [9] 118% | [10] 112% | [11] 104% | [12] 101% | [13] 92% | [14] 103% | [15] 88.5% | [16] 104% | [17] 96% | [19] 97.2%

Cn1ccc(=O)c(S(N)(=O)=O)c1
inactive: [1] 95.6% | [2] 108% | [3] 92.4% | [4] 102% | [5] 89.3% | [6] 96.2% | [7] 99.7% | [8] 103% | [9] 117% | [10] 119% | [11] 93.4% | [12] 95.5% | [13] 101% | [14] 85.8% | [15] 100% | [16] 102% | [17] 103% | [18] 109%

Cc1ccc(-c2cc3nc(C(Cl)Cl)nc(-c4cccnc4)n3n2)cc1
active: [1] -32.5% | [3] -8% | [4] -10.5% | [5] -2.25% | [6] 4.51% | [7] -14.2% | [9] -82.6% | [10] -22% | [11] 9.52% | [12] 5.51% | [13] 2.53% | [16] 4.01%
inactive: [2] 18.2% | [8] 69.5% | [15] 25.7% | [17] 63% | [18] 86% | [19] 61%

O=C1Nc2ccc(Cl)cc2C12Nc1cc(Cl)ccc1S2 (centres undefined)
inactive: [1] 69.1% | [2] 100% | [3] 103% | [4] 62.7% | [5] 77.2% | [6] 47.1% | [7] 72.9% | [8] 89.4% | [9] 101% | [10] 96.5% | [11] 39.2% | [12] 74.2% | [13] 83.2% | [15] 88.3% | [16] 106% | [17] 87.9% | [18] 129% | [19] 93.9%
active: [14] -8.23%

O=C(Nc1ccc(NCCN2CCOCC2)nc1)c1ccc([N+](=O)[O-])cc1
inactive: [1] 100% | [2] 107% | [3] 103% | [4] 110% | [5] 103% | [6] 95.2% | [7] 98.3% | [8] 104% | [9] 110% | [10] 106% | [11] 103% | [12] 105% | [13] 103% | [14] 124% | [15] 103% | [16] 91.3% | [17] 95.6% | [18] 93.1% | [19] 105%

O=C(Nc1cccc(-n2cc(-c3ccncc3)c(-c3ccc(Cl)c(O)c3)n2)c1)c1ccc(N2CCOCC2)c(C(F)(F)F)c1
active: [4] 5.81% | [11] 7.96% | [14] -26%
inactive: [1] 61.3% | [2] 82.1% | [3] 40.4% | [5] 10.2% | [6] 39.6% | [7] 31.4% | [8] 59.6% | [9] 96.1% | [10] 52.7% | [12] 10.7% | [13] 23.4% | [15] 55.5% | [17] 41.6% | [18] 38.9% | [19] 22.7%

COC(OC)c1ccccc1
inactive: [1] 105% | [2] 103% | [3] 99.3% | [4] 117% | [5] 79.6% | [6] 101% | [7] 103% | [8] 95% | [9] 107% | [10] 110% | [11] 108% | [12] 99.7% | [13] 97% | [14] 101% | [15] 104% | [16] 112% | [17] 102% | [18] 92.2% | [19] 101%

COc1cc2c(c(OC)c1OC)-c1ccc(N)c(=O)cc1[C@@H](NC(C)=O)CC2
inactive: [2] 27.4% | [3] 46.1% | [5] 31% | [7] 21.3% | [8] 19.7% | [11] 17.3% | [12] 58.4% | [15] 17.9% | [16] 17.7% | [18] 61.2%
active: [1] 4.57% | [4] -2.43% | [6] -34.2% | [9] -71.8% | [10] -28.8% | [13] -9.55% | [14] -5.16% | [17] -14% | [19] -21.8%

Source: PubChem BioAssay (NCI)
